In the supplement of paper PMC6555819:

Legend:
Assay in all cases: PBM binding z-score (relative to random genomic background probes); higher = stronger binding; sequences stand for … in GC…GCGATTGACAGCGTAGAATGAAGG
[1] = test system: RARb homodimer (NR concentration 270 nM)
Procedure, shortened: (§1)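 Probes were double-stranded and carried 34-nt variable regions with direct-repeat seeds, single-nucleotide variants, half-site ablations and random human genomic background sequences, printed on custom Agilent 4×180K protein-binding microarrays. Arrays were incubated 1 h with ligand-free nuclear receptor dimers in PBS pH 7.4, 2% milk, 0.02% Triton X-100, 1 mM DTT, 0.2 mg/mL BSA and 0.4 mg/ml salmon testes DNA. Antibodies against each partner (one per run) detected binding, and scanned fluorescence was regression-normalized. Binding z-scores use the random background probes as reference.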

[2] = test system: RARg:RXRa (NR concentration 270 nM, RXRa partner concentration 90 nM)
Procedure, shortened: as §1

[3] = test system: RARg homodimer (NR concentration 270 nM)
Procedure, shortened: as §1

[4] = test system: RXRa DBDmut IVT, anti-RXR (DBD mutation: RXRa K156A/R161A, NR concentration 90 nM)
Procedure, shortened: as §1

[5] = test system: RXRa homodimer (NR concentration 180 nM)
Procedure, shortened: as §1

[6] = test system: THRa:RXRa (NR concentration 90 nM, RXRa partner concentration 90 nM)
Procedure, shortened: as §1

[7] = test system: THRa homodimer (NR concentration 90 nM)
Procedure, shortened: as §1

[8] = test system: VDR:RXRa (NR concentration 270 nM, RXRa partner concentration 90 nM)
Procedure, shortened: as §1

[9] = test system: VDR homodimer (NR concentration 270 nM)
Procedure, shortened: as §1

Sequence	PBM binding z-score [1]	PBM binding z-score [2]	PBM binding z-score [3]	PBM binding z-score [4]	PBM binding z-score [5]	PBM binding z-score [6]	PBM binding z-score [7]	PBM binding z-score [8]	PBM binding z-score [9]
TCTTGTTGATCAACAGGAGGTTAAGAAAGATCGA	0.286	0.304	0.198	0.0758	0.644	0.723	-0.731	0.368	-0.304
TTACCAAGGAGAGCTGAGGTCGTTGATCCAACTC	0.714	0.0578	-0.138	-0.0158	0.657	2.56	1.2	1.15	2.11
CCAGACAGGCGAAAGGTAACTCAGTCTGGTACGC	-0.261	0.0389	-0.491	-0.267	0.25	-0.18	-0.896	-0.255	-0.57
CCTCGGAGGACAGAAGGTAAGAGCTGTCCGCTTT	-0.457	-0.117	0.0766	-0.382	-0.845	-0.0375	-0.566	-0.622	-0.677
TAGCCTAGGTCATGCGCCAGTATACCACGCGAAC	2.94	3.96	4.3	0.931	3.24	3	1.31	2.01	0.653
AGTCAAAGTTCACTAGGTGACGTAAGATTCAGCT	4	5.11	5.68	4.42	3.96	2.33	0.0713	4.03	3.73
TCGAGTAGGTTAGACGGGGCATTCAGCCAACATA	0.538	0.307	0.0787	0.0493	0.305	0.812	-0.51	1.29	-0.0872
TCTCGGAGGACACGAAAGGTCGGAGCTCGACATC	2.87	2.45	2.91	1.02	1.66	2.7	0.464	1.08	0.287
TAGCCTAGGTCAGAGCGGGCCAGTATACGCTATA	1.85	2.55	3.13	-0.459	1.18	2.85	-0.121	0.36	-0.402
TCGAGTGGGTTAGTCGGGGCATTCAGCCAACATA	0.697	-0.203	-0.276	0.51	-0.199	1.18	0.456	2.25	0.85
CGTCCATGGTCAAGGTCAGTGAAAGAGACTCGAA	3.21	3.15	3.78	0.79	2.4	2.84	1.79	1.51	1.02
AGTCTAAGTTCACTAGGTAACGTAAGATTCAGCT	2.21	3.35	3.69	4.47	2.31	2.27	0.878	3.59	4.71
CTACCAAGGTGAACCAGGTCGTTGATTACTATTC	1.75	1.44	1.26	0.903	1.76	3.09	1.85	4.93	1.28
GGTTACGGGTCAAAGGTTATAGCATGAATAGAAT	3.44	6.91	4.71	1.89	9.23	4.06	0.33	5.46	1.64
GCTTACGCGTCAAAGGTTATAGCATGAATAGAAT	0.965	1.43	0.64	0.189	3.35	1.65	-0.774	1.12	-0.203
GCTGCTAAGTCAACTGATGGTCAGCTAAAGCTCG	0.11	0.204	-0.211	0.184	-0.0847	-0.519	-1.1	-0.619	-1.02
CGTCCAAGGTCAGACAGGTCAGTGAATGCCGAGT	4.84	5.32	6.13	3.11	4.43	3.97	2.16	5.82	3.77
TCTTGTAGATCTAAGGTTAAGAAAGCCGAAGCCT	0.513	0.36	0.019	1.06	1.21	2.16	1.26	0.651	-0.0148
AGTCAAAGTTCACTAGATAACGTAAGATTCAGCT	3.55	4.97	5.79	3.76	3.84	1.46	-0.386	3.5	3.35
TCTCGGAGGACACTAAGGTCAGAGCTTTCCAGAG	3.82	3.4	3.84	1.33	2.26	3.71	3.11	3.31	2.73
TAGCCTAGGTCATGCGGGCCACTATAGTGTCGGC	2.97	4.13	4.41	0.662	3.23	3.15	0.932	3.58	1.08
GCTCGGAGGACAATGTCAGAGCTTTGTCCGTAGA	0.0448	-0.133	0.0822	0.18	-0.593	0.348	-0.612	-0.573	-0.447
ATCGATAGGTCGAAGGTGAGTATACCCACCCGAA	0.922	2.06	1.56	-0.262	2.36	0.837	-0.266	0.776	-0.3
TCTTGTAGATCAAGCAGGTTAAGCAAGCCTGAGT	0.0597	-0.0759	-0.399	0.344	0.228	0.275	-0.299	0.328	-0.175

Sequence	PBM binding z-score [1]	PBM binding z-score [2]	PBM binding z-score [3]	PBM binding z-score [4]	PBM binding z-score [5]	PBM binding z-score [6]	PBM binding z-score [7]	PBM binding z-score [8]	PBM binding z-score [9]
CCGACAGGGGCAAAGGTTACCATACTCAGTACGA	2.32	3.95	2.17	1.26	5.03	2.17	-0.142	2.6	0.724
AGAACGAGGGCAATGAGTTGATAGGACGGGTGGC	1.01	1.22	1.39	2.23	0.869	0.954	-0.116	5.22	3.01
CCTAGCAGGCCAGGGTCACTCCAGCATTTCGCTT	2.7	2.61	2.18	0.578	2.86	2.61	1.02	2.18	1.64
ATCTCGAGGTAAAGTTCAGTGAAAGATCGATAGA	2.23	2.68	2.72	0.929	1.7	1.71	-0.0248	1.64	1.71
ATCTCTAGGTAAGACTCAGGTCAGTGAAGAACGC	2.52	1.49	1.35	0.359	0.773	2.67	2.37	0.693	0.803
CCTAGTAGGTCAAGGTCACACACGCTATAGGTAC	5.28	6.17	7.17	2.82	6.23	4.3	4.17	5.04	3.86
CGTCCAAGGTCAACGGTCAGTGAAGAGATGACGG	4.55	6.08	6.47	3.36	5.56	4.13	2.62	4.18	2.15
ATATGTAGATTAAGGGTCATTCAGGTTGGTTCGC	3.42	3.56	2.52	2.22	4.48	3.17	1.19	5.22	4.19
CCTTACGGGTCACTCCAGGTTATAGCCTCGGAGT	3.1	4.3	4.02	1.01	4.02	5.14	0.467	4.09	1.13
CTCGAAAGGTCGGTTGAGGTTAGTATACGGATAA	2.64	3.18	3.08	1.15	2.6	4.85	0.58	3.58	0.818
AGAATGAGGTTACCAAAGATCACGGAAACGCTTG	1.02	2.24	1.89	1.17	2.95	3.03	0.696	1.97	0.151
CCGAGTAGGTTATGGGGCGTTCAGGCAACGGTGA	0.761	0.491	0.0403	-0.298	0.251	0.608	0.402	0.0035	0.062
CCTTACGGGTCTCTGACAGGTTATAGCATTTGGA	-0.0333	0.29	0.275	0.321	0.277	0.0789	-0.175	-0.307	-0.188
CGTCAAAGTTCAAGGTAACGTAACAGAAAGCAGC	3.92	5.25	5.88	4.03	4.58	3	1.32	3.78	3.12
TCATATATGTAAATGCTAGGTGAAAGTCCGATCT	0.368	0.1	0.244	1.18	0.654	1.01	0.597	0.934	-0.0734
CGAACTAGGTCATCCAAGACAGTGAATACATTGA	2.81	4.15	4.88	2.42	3.45	2.84	0.947	2.57	1.06
TCGTATAGGTAAATGCTAGGTGAAAGTCCGATCT	0.475	0.402	0.0931	1.07	0.407	1.48	0.325	0.443	-0.0661
AGAACGAGGGCGATGAGTTGATAGCACGGGTGGC	-0.239	-0.0988	0.302	1.06	0.298	-0.0851	-0.71	3.12	2.17
CAAACTAGGCCAAAGGTCAAAGTCGAGCCAACCA	4.89	6.83	5.59	1.38	7.49	3.93	0.417	4.89	1.61
GCTGCTAGGTCAACGGATGGTCAGCTAAAGCTCG	3.51	4.98	5.24	1.17	2.82	2.51	0.887	0.92	0.0371
ATCGAAAGGTCGTGAGGTGAGGATACAGAAAGGC	3.16	4.81	3.99	1.31	5.33	3.74	2.51	3.46	0.974
GCTTGTAGATCAAGGTTGAGAAAGACTAAGCTAA	-0.753	-0.343	-0.385	0.0122	-0.32	-0.135	-0.906	-0.388	-0.235
GCGACTGGGGCAAAGCAGGTAACCATAAGGTTGG	0.207	0.0978	0.448	-0.914	0.117	2.89	-0.129	-0.313	-0.329
GCATATAGGTAATACAAGGTGATAGTCCGATTGT	-0.0222	0.537	0.59	0.172	0.526	3.48	0.413	-0.0322	-0.123
